This is one part of a sample in which hits are shown more often than they occur.
B2AR arrestin ag – ADRB2 beta-arrestin recruitment; 44,000 tested, under 10 active; Potency, µM (top dose mostly 46.1 µM), actives largely listed as activators; HTLA Tango cells, beta-arrestin recruitment, luciferase luminescence, 18 h; AID 1347077; P07550;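 also: potency is read from the fitted curve at half-maximal effect; 0% = DMSO and full agonism = EC100 isoproterenol or metaproterenol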
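First, Tango cells carrying beta2-AR and beta-arrestin fusions received compound up to 46 microM. After 18 hr at 37 degrees C, luciferase substrate was added for 15 minutes, then luminescence gave %Activity for curve fitting.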
NTMT1 inh – NTMT1 methyltransferase inhibition; NTMT1 MTase-Glo SAH luminescence, purified enzyme; Potency, µM (top dose mostly 114 µM), without a hit: at the highest dose activity change, negative = inhibition, hits mostly inhibitors; actives 2.5% (n = 59,000); AID 1645870; Q9BV86;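 also: potency is read from the fitted curve at half-maximal effect; plate controls were DMSO vehicle for no effect and no enzyme for full effect; nearly all actives have a fitted effect of over 65% in size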
GALK inhibitor – inhibits human galactokinase; recombinant GALK, Kinase-Glo ATP luminescence, 1 h; Potency, µM (top dose mostly 57.5 µM), for the others: at the top dose activity, negative = inhibition, hits mostly inhibitors; 44,000 tested, under 10 active; AID 1347072;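 also: plate controls were full GALK reaction for no effect and reaction lacking GALK for full effect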
Target sequence (P51570 whole entry, looked up): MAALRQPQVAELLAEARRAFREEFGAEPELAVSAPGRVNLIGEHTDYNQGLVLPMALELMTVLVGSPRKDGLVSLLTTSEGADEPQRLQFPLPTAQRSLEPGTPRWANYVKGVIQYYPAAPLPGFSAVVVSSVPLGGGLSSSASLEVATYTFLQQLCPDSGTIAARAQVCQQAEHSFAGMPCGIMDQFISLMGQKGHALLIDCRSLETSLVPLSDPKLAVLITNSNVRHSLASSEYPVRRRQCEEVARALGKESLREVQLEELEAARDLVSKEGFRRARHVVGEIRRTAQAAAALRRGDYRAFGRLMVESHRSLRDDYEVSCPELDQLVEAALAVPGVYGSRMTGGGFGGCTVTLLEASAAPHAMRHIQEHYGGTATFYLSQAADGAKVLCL
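Reactions with and without enzyme served as controls. GALK at 5 nM phosphorylates 100 uM galactose using 35 uM ATP (HEPES pH 8.0, Mg2+) for 1 h at RT, with luminescence read 10 min after adding Kinase-Glo Plus.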
PTAP-TSG101 blk – inhibitors of HIV-1 PTAP binding to human TSG101, validation | 44,000 tested, under 10 active | Potency, µM (highest dose often 115 µM), hits mostly inhibitors | AID 1347069 | Q99816 | Fluorescence polarization, FITC-PTAP peptide/Tsg101, 20 min; also: potency is read from the fitted curve at half-maximal effect; 0% is about no effect
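Steps: Tsg101 binding domain (10 uM final) in HEPES pH 7.5/NaCl/Tween 20/EDTA/TCEP; add compound; add FITC-PTAP peptide (50 nM final); incubate 20 min r.t.; read polarization.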
FH mod – Identification of activators of human fumarate hydratase by quantitative high-throughput screening; Fumarate hydratase, mitochondrial (Homo sapiens), P07954; FH coupled MDH/diaphorase resazurin fluorescence, 15 min; Potency, µM (doses to about 79.9 µM), without a hit: at the highest dose activity change, negative = inhibition, usual class: inhibitors; actives 0.22% (n = 54,000); AID 1347055, 2019; also: potency is read from the fitted curve at half-maximal effect; % is scaled to controls: 0 for no effect and ±100 for the full control effect; the screen sought activators but most active calls are inhibition curves; nearly all actives have a fitted effect of over 45% in size
Numbers without * were called inactive; i = inactive; ? = inconclusive; . = no result given; ! = not confirmed by another sample; [ ] = another dose, or the depositor's remark. Calls follow the shape of the dose curve; as a rule, active = well fitted curve in the direction sought with a large enough effect; inconclusive = small, poorly fitted or top-dose-only effect, or another doubt; inactive = no such curve, though single readings can be large; an effect the other way counts as inactive or inconclusive.

SMILES	B2AR arrestin ag	NTMT1 inh	GALK inhibitor	PTAP-TSG101 blk	FH mod
Cc1ccc(-n2c(=O)ccc(=O)n2CC(=O)N(C)C(C)c2ccco2)cc1 (stereo not given)	.	17%	.	.	.
CCOc1ccc(CNC(=O)c2ccc(Sc3ccc(Cl)cc3)c(NC(C)=O)c2)cc1OC	i	89µM*	-2%	i	?
O=C(c1ccc(Nc2nccc(-c3cc4ccccc4s3)n2)cc1)N1CCC(N2CCCC2)CC1	.	28µM*!	.	.	-13%
Cc1cnc(-c2ccccc2OC(C)C)nc1NCc1ccc(-n2ccnn2)cc1	.	0%[57.5 µM]	.	.	.
CCNC1(C(N)=O)CCN(c2ncnc3c2nc(-c2ccccc2Cl)n3-c2ccc(Cl)cc2)CC1	.	?	.	.	-6%
O=c1[nH]c(=S)[nH]c(-c2ccccc2)c1Cc1c(O)ccc2ccccc12	.	.	.	.	20µM*
CC(=O)c1ccc2c(c1)c1cc(C(C)=O)ccc1n2CCNC(C)C	.	-7%	.	.	.
C[C@H]1CNCCCN1S(=O)(=O)c1cccc2cncc(F)c12	.	1%[57.5 µM]	.	.	.
Cc1ccc(C(N)=O)cc1Nc1nccc(-c2cn(C(C)C)c3cnccc23)n1	.	11µM*	.	.	-20%[53.3 µM]
O=C(Nc1ccc2oc(-c3cccnc3)nc2c1)c1ccc(-c2ccc(OC(F)(F)F)cc2)o1	i	50µM*	1%	i	-4%
CCN(CC)CCCNC(=O)c1ccc2c(c1)sc1nc(-c3ccc(C)cc3)cn12	i	50µM*	2%	i	-7%
O=C(Cn1nc(-c2ccc(F)cc2)ccc1=O)NCCc1ccccc1	.	79µM*	.	.	.
COc1cccc(-n2cc(C(=O)Nc3ccccc3C(N)=O)c3ccccc3c2=O)c1	i	89µM*	0%	i	8%
COc1ccc(CCNC(=O)CCc2c(C)nc3c(-c4ccc(F)cc4)c(C)nn3c2C)cc1OC	i	-16%	8%	i	-19%
COC(=O)C1=CC[C@H](c2ccc(C)cc2)N(S(=O)(=O)c2ccc(C)cc2)[C@@H]1c1ccc(C(C)(C)C)cc1	.	-1%	.	.	.
Cc1ccc(CN2CCC(CNc3ncnc4onc(-c5ccc(F)cc5)c34)CC2)cc1	i	79µM*	-2%	i	-20%
CC(C)=CCC/C(C)=C/CC/C(C)=C/CSc1ccccc1C(=O)O	.	50µM*	.	.	?
CCOc1ccc(-n2nc3ccc(NC(=O)c4ccc(-c5cccc(Cl)c5)o4)cc3n2)cc1	i	79µM*	0%	i	-5%
COc1cccc(CNc2ccc(S(=O)(=O)Nc3cccc4ccccc34)cc2)c1O	.	4%	.	.	.
S=C(Nc1ccccn1)c1ccccn1	.	8.9µM*	.	.	.
COc1ccc(CSc2nc3ncc(Br)cc3[nH]2)cc1F	.	7%[57.5 µM]	.	.	.
CCCN(CCC)CCNC(=O)Cn1cc2c(n1)-c1c(oc(C(=O)N3CCCC3)c1C)CC2	22µM*	-3%	1%	i	-2%
CCc1cc2c(c(OCC(F)(F)F)c(C(=O)NC3CCN(C(=O)CO)CC3)n2C)c(=O)n1CC(=O)c1ccccc1	.	6%	.	.	.
CN1CCN(c2cccc(Nc3nn4c(=O)c5ccc(N(C)C)cc5nc4s3)c2)CC1	.	50µM*	.	.	.
O=S(=O)(Nc1ccc(O)c(Sc2nc3ccccc3s2)c1)c1cc(Cl)ccc1Cl	i	13%	0%	i	16µM*
SMILES	B2AR arrestin ag	NTMT1 inh	GALK inhibitor	PTAP-TSG101 blk	FH mod
O=C(O)c1ccc(CCCc2ccc(OCCc3ccc(F)cc3)cc2)o1	.	?	.	.	2%
CCNCCS(=O)(=O)NC[C@@]1(c2ccccc2)SC(NC(=O)C(C)(C)C)=NN1C(=O)C(C)(C)C	.	9%	.	.	.
C=C1C(=O)O[C@H]2C[C@H](C)C(/C=C/C(C)=O)=CC[C@H]12	.	-13%	.	.	.
COc1ccccc1C(=O)Nc1nnc(SCc2cc(=O)n3ccc(C)cc3n2)s1	i	8%	4%	i	1.1µM*
COc1ccc(OC)c(NC(=O)Cn2ccn(-c3ccc(OC)c(OC)c3)c(=O)c2=O)c1	i	-8%	2%	i	0%
CC(C)(C)c1ccc(-c2ccc(=O)n(CC(=O)NCCc3ccccc3)n2)cc1	.	15%	.	.	.
Cc1cccc2oc(NC3=NC(c4[nH]ncc4Cl)C4=C(CCCC4=O)N3)nc12 (stereo not given)	.	-11%	.	.	.
CCc1ccc(S(=O)(=O)NCc2ccc3c(c2)CCN3C(=O)c2ccc(C)cc2)cc1	i	21%	0%	i	-3%
OC[C@H]1O[C@@H](n2cnc3c(=S)nc[nH]c32)[C@H](O)[C@@H]1O	.	5.6µM*	.	.	4%[53.3 µM]
Nc1nc(Nc2ccc3c(c2)CCC(N2CCCC2)CC3)nn1-c1cc2c(nn1)-c1ccccc1CCC2 (stereo not given)	.	40µM*	.	.	-11%
